# Screens as filed in PubChem BioAssay.
# Dicer processing – blocks human Dicer maturation of pre-miR-21. 47,000 tested, 6% active. AID 1347074. z-score at 25 µM. Q9UPY3. cat-ELCCA pre-miR-21 Dicer processing, chemiluminescence; stronger effect = higher value; in the data active = z-score above about 3, passing the limit was not always enough;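 also: plate controls were vehicle for no effect and no enzyme for full effect; higher signal means more uncleaved substrate so more Dicer inhibition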
# * marks the source's active call; other numbers are inactive results. The entries come from a sample that favours hits as a whole.
SMILES,Dicer processing
Cc1ccnc(NC(c2ccc(C)s2)c2ccc3cccnc3c2O)c1 (configuration not stated),0.85
CC12CCC3C4=C(CCC3C1CC[C@]2(C)O)CC(=O)CC4 (some centres not stated),-1.4
Cc1cc(C)cc(NC(=O)c2cc3n(n2)C(C(F)(F)F)CC(c2ccco2)N3)c1 (configuration not stated),1.7
CCNc1nc(NC(C)C)nc(OCCNS(=O)(=O)c2ccc(C)cc2)n1,1.5
C=C1SC(Nc2c(C)cccc2Cl)=NC12CCCCC2,-0.79
CCOC(=O)c1c(C)c(C#N)c(NC(=O)c2ccc(Cl)cc2Cl)n1-c1ccccc1,-1
CN1CCc2c(sc3c2C(=O)NC(c2ccc(OC(=O)c4cccs4)cc2)N3)C1 (configuration not stated),-1.1
Nc1cccc(-c2nc3ccc(N)cc3s2)c1,1.7
COC(=O)CCCN1C(=O)c2cccc3cccc(c23)C1=O,3.6*
COc1ccc(Cl)cc1N1C(=O)C2C(c3ccccc3)OC3(C(=O)c4ccccc4C3=O)C2C1=O (configuration not stated),4.1*
S=c1nc(-c2ccccc2)n(Cc2ccccn2)c2c1CCCC2,2
FC(F)(F)c1ccc(-c2nnc(-c3ccc4nccnc4c3)o2)cc1,-0.74
COc1nccnc1NS(=O)(=O)c1ccc(NC(=O)c2cc(Cl)cc(Cl)c2)cc1,2.2
COc1cccc(C2CC(C(F)(F)F)n3ncc(C(=O)O)c3N2)c1 (configuration not stated),-0.84
CCN(CC)Cc1cc(C(C)C)c(O)c(C(C)C)c1,4.1*
COc1cc(/C=C/c2[nH]c(=O)[nH]c(=O)c2[N+](=O)[O-])ccc1OC(C)C,0.03
CCOC(=O)C1=C(C)NC2=C(C(=O)CC(c3ccccc3)C2)C1c1cccc(O)c1 (configuration not stated),1.2
O=C(NCCCCCCNC(=O)NCc1ccccc1)NCc1ccccc1,-0.41
Cc1ccc(S(=O)(=O)CCS(=O)(=O)c2cccs2)cc1,1.3
CC(C)OC(=O)c1cccc(C(=O)OC(C)C)n1,1.7
COc1ccc(C2C(C(=O)c3cccs3)=C(O)C(=O)N2CCCn2ccnc2)cc1 (configuration not stated),-0.81
COC(=O)c1c(-c2c(Cl)cccc2Cl)noc1NC(=O)NCc1ccccn1,0.85
CCOC(=O)c1sc(-c2ccccc2)nc1O,-1.2
Cc1ccc(N=C(C#N)C2=C(O)c3ccccc3C2=O)cc1F,-0.88
COc1ccccc1N1C(=O)C2C3c4ccccc4C(c4ccccc43)C2C1=O (configuration not stated),-0.08
SMILES,Dicer processing
CCc1n(CC(O)COc2ccc(OC)cc2)c2ccccc2[n+]1C (configuration not stated),0.67
COc1ccc(C2C(C(=O)OCCOC(C)C)=C(C)NC3=C2C(=O)CC(C)(C)C3)cc1O (configuration not stated),0.53
Nc1nc2c(ncn2COCCOC(=O)c2ccccc2)c(=O)[nH]1,1.3
Cc1ccc(-n2c(=O)[nH]c3sc(-c4ccccc4)cc3c2=O)cc1,3.2*
CCOC(=O)CNC(=O)c1nn(C)cc1[N+](=O)[O-],-0.69
O=C1OC(Nc2ccc([N+](=O)[O-])cn2)c2ccccc21 (configuration not stated),-0.83
CC(C)(C)c1ccc(-c2nc(NCCN3CCOCC3)c3ccccc3n2)cc1,-1.5
O=C(c1ccc(Br)cc1)C(C(=O)N1CCCCC1)n1ccccc1=O (configuration not stated),3.3*
Nc1cccc2[nH]c(-c3ccccc3)nc12,3.9*
Cc1cc(Cl)cc2c1C(=O)/C(=C\c1ccccc1O)S2,5*
Cc1cc2nc(-c3cc(N)ccc3Cl)oc2cc1C,-1.8
CSc1ccccc1NC(=O)C1CC(c2cccc(Br)c2)=NO1 (configuration not stated),-0.87
Cc1ccc(C)n1-c1ccc(SCC(=O)O)cc1,2
COC(=O)c1sc(N2C(=O)c3oc4ccccc4c(=O)c3C2c2cccc(Cl)c2)nc1C (configuration not stated),1.8
CCCc1cc2c(c(N)n1)c(=O)oc1ccccc12,-0.55
O=C(CN1C(=O)c2ccccc2C1=O)Nc1cccc(-n2cccc2)c1,0.78
O=C(Nc1ccc(Cl)cc1)Nc1nc(-c2cc(Cl)c(Cl)s2)cs1,1.5
CC(=O)Oc1ccc2c(C)cc(=O)oc2c1,-0.41
Nc1ccc(CCc2nc3ccccc3[nH]2)cc1,6.5*
COC(=O)c1cnc(NNS(=O)(=O)c2ccc(C)cc2)nc1C(F)(F)F,0.59
CC1(C)CC(=O)c2ccc(OCc3ccccc3F)cc2O1,-1.2
C=CCN1C(=O)C2(/C(=C(/O)c3ccc(C)c(F)c3)C(=O)C(=O)N2CCCN(C)C)c2ccccc21 (configuration not stated),0.17
Cc1ccc2ncnc(NC3CCCCC3)c2c1,4.7*
CCOc1ccsc1-c1nnc(-c2ccc(Cl)cc2)o1,0.18
COC(=O)C1=C(C)Nc2nc3ccccc3n2C1c1ccc(C(C)C)cc1 (configuration not stated),0.32
SMILES,Dicer processing
CSc1ccc(C2Nc3ccccc3NC3=C2C(=O)CC(c2ccccc2)C3)cc1 (configuration not stated),2.1
COc1ccc(C2C(C(=O)c3cccs3)=C(O)C(=O)N2CCN2CCOCC2)cc1OC (configuration not stated),-0.15
CCCOc1ccc(C2c3c(oc4ccccc4c3=O)C(=O)N2c2ccc(C)cn2)cc1OCC (configuration not stated),-0.52
CCN1C(=O)C(=O)c2cc(Br)ccc21,1.8
O=C1C2C(c3ccc(F)cc3)OC3(C(=O)c4ccccc4C3=O)C2C(=O)N1Cc1ccc(Cl)cc1 (configuration not stated),-1.2
CCOC(=O)Cc1csc(N2C(=O)c3ccccc3C2=O)n1,-1
Cc1nnc(N2C(=O)c3oc4ccccc4c(=O)c3C2c2cccc(Cl)c2)s1 (configuration not stated),-0.52
CN(C)c1ccc(-n2nnnc2SCC(=O)Nc2ccc(OC(F)(F)F)cc2)cc1,-0.39
CCOC(=O)C(NCCOC)(NC(=O)c1ccccc1Cl)C(F)(F)F (configuration not stated),4.6*
O=C(Nc1ncc2c(n1)CC(c1cccc(Cl)c1)CC2=O)c1ccccc1 (configuration not stated),0.54
CN1CCN(C(=O)c2cnn3c2NC(c2ccc(Br)cc2)CC3C(F)(F)F)CC1 (configuration not stated),4.7*
Cc1ccc(-c2nc(NC(=O)COc3ccc(Cl)cc3Cl)sc2C)cc1Cl,2.1
COC(=O)C1=C(C(=O)OC)SC(=C2C(=S)C(C)(C)N(C(=O)C(C)C)c3cc(C)ccc32)S1,2.2
